Test results: PubChem BioAssay AID1490 (National Center for Advancing Translational Sciences (NCATS), 2009)
The whole screen tested about 310,000 compounds, of which about 11,000 (3.5%) were called active. About 4% were inconclusive and are not listed. Shown is part of a subset that was picked to be rich in actives. A number with no mark means an inactive call. Calls follow the shape of the dose curve; as a rule, active = well fitted inhibition curve with a large enough effect; inconclusive = small, poorly fitted or top-dose-only effect, or another doubt; inactive = no such curve, though single readings can be large or run the other way.

Target: 4'-phosphopantetheinyl transferase ffp (Bacillus subtilis) (UniProt Q9F4F7)
Experiment: qHTS Assay for Inhibitors of Bacillus subtilis Sfp phosphopantetheinyl transferase (PPTase);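 also: the enzyme is Sfp with the accession as filed and its product quenches rhodamine fluorescence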;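 as to largest response in the series, negative = inhibition: 0% = enzyme reaction without inhibitor and -100% = no enzyme wells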
Conditions: Biochemical Sfp PPTase activity
How it was run: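 Fluorescence-quenching assay with 15 nM Sfp, 5 uM rhodamine-CoA and 12.5 uM BHQ-2-labelled ybbR peptide in pH 7.6 Hepes/MgCl2 buffer. Enzyme was pre-incubated with compound for 15 min at room temperature. Rate was taken from the 30-min fluorescence change (525/598 nm).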
Potency is read from the fitted curve at half-maximal effect.

Compared with `CCC(C)(C)NC(=O)C1c2ccccc2Oc2ccccc21`, `O=C(Nc1nnc(-c2ccccc2F)s1)c1ccccc1F` is lower in largest response in the series, negative = inhibition: 14.9% for the first, -1.78% for the second.

Going from `COc1ccccc1N1CCN(S(=O)(=O)c2ccc3c(c2)NC(=O)CS3)CC1` to `CSc1nc2ccc(S(=O)(=O)N3CCc4ccccc43)cc2s1`, the largest response in the series, negative = inhibition rises from 7.23% to 7.95%.

Compared with `CC1=C(C(=O)Nc2ccccc2)C(c2ccco2)C(C#N)=C(SCC(N)=O)N1` (configuration not stated), `COc1cc(C2C(C(=O)c3ccco3)=C(O)C(=O)N2c2cc(C)on2)ccc1OCc1ccccc1` (configuration not stated) is higher in largest response in the series, negative = inhibition: -0.0015% for the first, 0.107% for the second.

Compared with `C=CCOC(=O)C1=C(C)NC(C)=C(C(=O)OCC=C)C1c1cccs1`, `C=CCNC(=O)c1ccccc1SCc1c(C)noc1C` is lower in largest response in the series, negative = inhibition: 24.6% for the first, -6.81% for the second.

First: CCOc1ccc(-n2c(SCC(=O)Nc3ccc(OC)cc3)nc3sc4c(c3c2=O)CCN(C)C4)cc1
Second: COc1cc(NS(=O)(=O)c2ccc(NC(=S)NC(=O)c3ccc(Br)cc3)cc2)ncn1
The largest response in the series, negative = inhibition of the first is lower: -4.55% for the first, 1.72% for the second.

First: CCCOc1cccc(C(=O)NCCCNC(=O)c2cccnc2)c1
Second: COC(=O)c1ccc(COC(=O)c2cnc(Cl)c(Cl)c2)cc1
The largest response in the series, negative = inhibition of the first is higher: 1.7% for the first, -10.6% for the second.

First: Cc1cccc(OCc2ccc(C(=O)Nc3ccc(F)cc3)cc2)c1
Second: Fc1ccc(COc2ccc(-c3nnco3)cc2)cc1
The largest response in the series, negative = inhibition of the first is lower: 10.4% for the first, 12.8% for the second.

Going from `CC(=O)NS(=O)(=O)c1ccc(N/C(N)=N/c2nc(C)cc(C)n2)cc1` to `Cc1cc(=O)oc2c(C)c(OCC(=O)NCCc3ccc(S(N)(=O)=O)cc3)ccc12`, the largest response in the series, negative = inhibition rises from 6.28% to 11%.

First: CCCC(C(=O)NC1CCCC1)N(C(=O)Cn1nnc(-c2ccc(C)o2)n1)c1cccc(O)c1 (configuration not stated)
Second: CCOc1cc(-c2noc(CCCC(=O)NC3CCCCC3)n2)ccc1OC
The largest response in the series, negative = inhibition of the first is lower: -2.43% for the first, 13% for the second.

First: Cc1noc(C)c1-c1ccc2ncnc(NCc3ccc4[nH]ccc4c3)c2c1
Second: COc1ccc(OC)c(Nc2nc(-c3ccc(O)c(O)c3)cs2)c1
The largest response in the series, negative = inhibition of the first is higher: -0.183% for the first, -45.7% for the second.

Compared with `O=C(Nc1cn(-c2ccccc2)nc1-c1ccccc1)c1ccccc1`, `c1ccc(Cc2nn3c(Cn4cnc5ccccc54)nnc3s2)cc1` is lower in largest response in the series, negative = inhibition: -4.06% for the first, -63.8% for the second.

First: N=C(N)SCc1cccc2ccccc12
Second: CC(=O)N1CCN(c2ccccc2NC(=S)NC(=O)c2cc3ccccc3o2)CC1
The largest response in the series, negative = inhibition of the first is lower: -0.359% for the first, 7.22% for the second.

Compared with `CC(=O)OCC1OC(C#CCCCc2ccccc2)C=CC1OC(C)=O` (configuration not stated), `CC(=O)NCC(=O)N1CCC(n2nccc2NC(=O)CCCc2ccccc2)CC1` is lower in largest response in the series, negative = inhibition: 17.9% for the first, 13.4% for the second.

Going from `CC(=O)OC(COc1ccc(F)cc1)Cn1cnc2ccccc21` (configuration not stated) to `COc1ccc(C)cc1N(CC(=O)NC(C)c1ccccc1)S(C)(=O)=O` (configuration not stated), the largest response in the series, negative = inhibition rises from -2.66% to 4.53%.

First: COCCn1c(SCC(=O)N2CCCCCC2)nc2c(c1=O)SCC2
Second: CCN(CC)CCN(C(=O)c1ccc(S(=O)(=O)N2CCOCC2)cc1)c1nc2cc3c(cc2s1)OCCO3
The largest response in the series, negative = inhibition of the first is lower: 4.45% for the first, 7.56% for the second.

First: CC(NC(=O)Nc1cccc([N+](=O)[O-])c1)c1ccc2c(c1)OCO2 (configuration not stated)
Second: O=C(Nc1nc2ccc([N+](=O)[O-])cc2s1)c1ccc(S(=O)(=O)N2CCCc3ccccc32)cc1
The largest response in the series, negative = inhibition of the first is lower: -3.6% for the first, -0.333% for the second.

Compared with `Cc1ccc2nc(N(CCN(C)C)C(=O)C3=COCCO3)sc2c1`, `Cc1csc(-c2nc3ccccc3n2C)n1` is lower in largest response in the series, negative = inhibition: 5.53% for the first, -0.542% for the second.

Compared with `CCC1Sc2ccc(S(=O)(=O)CCC(=O)NCc3cccs3)cc2NC1=O` (configuration not stated), `CN(CC(=O)Nc1c(Cl)cccc1Cl)C(=O)c1ccncc1` is lower in largest response in the series, negative = inhibition: 20.6% for the first, 13.1% for the second.

Compared with `CC(C)=CCCC(C)CN1CCC(n2nccc2NC(=O)c2ccccc2)CC1` (configuration not stated), `COc1ccc(-c2csc(Cc3nc(O)cs3)n2)cc1` is lower in largest response in the series, negative = inhibition: 9.72% for the first, -23.9% for the second.

With `Cc1cc(C(F)(F)F)nn1-c1nc(-c2ccco2)cc(C(F)(F)F)n1` the largest response in the series, negative = inhibition was 11.9%.

With `CC1=C(C(=O)Nc2ccccc2)C(c2cccs2)C(C#N)=C(SCC#N)N1` (configuration not stated) the Potency was 39.8 µM (active).
In the case of `Fc1ccc(COc2cccc(-c3n[nH]c(=S)o3)c2)cc1`, the Potency is reported as 39.8 µM (active).
For `CCc1ccc(-c2nn(-c3ccccc3)cc2CSC(=N)N)cc1`, the Potency was 39.8 µM (active).
For `Fc1ccc(OCc2nn3c(Cn4nnc5ccccc54)nnc3s2)cc1`, the Potency was 15.8 µM (active).
`CN(C)CCCN(C(=O)c1ccc(S(=O)(=O)N2CCCc3ccccc32)cc1)c1nc2ccc(F)cc2s1` was tested, and the Potency was 56.2 µM (active).
For `CN(C)CCCN(C(=O)c1ccc(S(=O)(=O)N2CCCCCC2)cc1)c1nc2ccc(Br)cc2s1`, the Potency was 50.1 µM (active).
In the case of `CC(C)(C)C(=O)OCc1nc(-c2ccc(O)c(O)c2)cs1`, the Potency is reported as 56.2 µM (active).
`Cn1c(-c2ccco2)nc2cc3ccccc3cc21` was tested, and the Potency was 56.2 µM (active).
